Unmarked numbers belong to inactive results. Records with an inconclusive call do not appear. A call without a number means that no potency is given here. Calls of active or inactive are those of the source. The call rests on the fitted dose curve; in most records, active means well fitted inhibition curve with a large enough effect; inconclusive means small, poorly fitted or top-dose-only effect; inactive means flat fitted curve, though single readings scatter.
Key:
[1] = biological target: Glutathione peroxidase 1 (Homo sapiens) (UniProt P07203); test: Primary qHTS Assay for Inhibitors of Recombinant Selenoprotein Glutathione Peroxidase 1 (GPX1) (AID 1845191); conditions: recombinant GPX1, GR-coupled NADPH fluorescence, 15 min; series mostly up to 48.8 µM; further: nearly all actives have a fitted effect of over 65% in size
In short: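 GR-coupled readout: NADPH consumption tracked by fluorescence, ex 340/em 450 nm, at t=0 and after 15 min at RT. Final mix 10 nM GPX1, 1 mM GSH, 0.5 mM CHP, 0.5 mM NADPH, 100 nM GR, 0.01% BSA, following 30 min enzyme–compound preincubation.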

[2] = biological target: Phospholipid hydroperoxide glutathione peroxidase GPX4 (Homo sapiens) (UniProt P36969); test: Primary qHTS Assay for Inhibitors of Recombinant Selenoprotein Glutathione Peroxidase 4 (GPX4) (AID 1845192); conditions: recombinant GPX4, GR-coupled NADPH fluorescence, 15 min; series mostly up to 50 µM; further: nearly all actives have a fitted effect of over 65% in size; further: potency means the concentration at half of the fitted maximal effect
In short: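 Steps: GPX4 plus compound, 30 min RT; add GR/GSH/NADPH master mix; start with cumene hydroperoxide; read 340/450 nm fluorescence at 0 and 15 min. Finals were 200 nM GPX4, 1 mM GSH, 0.5 mM CHP, 0.5 mM NADPH, 100 nM GR.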

[3] = biological target: Luciferin 4-monooxygenase (Photinus pyralis) (UniProt P08659); test: Primary firefly luciferase (FLuc) qHTS assay for identification of artifact compounds. (AID 1845220); conditions: purified firefly luciferase, luminescence, 5 min; series mostly up to 54.1 µM; further: nearly all actives have a fitted effect of over 60% in size
In short: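 Enzymatic FLuc inhibition assay: compounds pre-exposed to luciferin/ATP (10 uM each) for 15 min, then purified P. pyralis enzyme at 10 nM added. Read-out: luminescence at 5 min.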

Chain of Glutathione peroxidase 1 (Homo sapiens) (P07203 whole entry, looked up): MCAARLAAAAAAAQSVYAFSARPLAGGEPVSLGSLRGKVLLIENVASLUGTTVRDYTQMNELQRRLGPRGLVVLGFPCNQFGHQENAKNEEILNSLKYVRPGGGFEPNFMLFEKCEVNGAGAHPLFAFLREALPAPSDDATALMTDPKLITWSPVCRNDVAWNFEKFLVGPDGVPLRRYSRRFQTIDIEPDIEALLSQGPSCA
Chain of Phospholipid hydroperoxide glutathione peroxidase GPX4 (Homo sapiens) (P36969 whole entry, looked up): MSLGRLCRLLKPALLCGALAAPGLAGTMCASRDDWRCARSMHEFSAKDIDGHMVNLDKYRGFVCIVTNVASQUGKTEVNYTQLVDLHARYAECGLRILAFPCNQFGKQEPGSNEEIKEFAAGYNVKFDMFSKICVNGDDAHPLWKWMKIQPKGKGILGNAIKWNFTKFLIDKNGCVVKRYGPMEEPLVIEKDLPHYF

SMILES | Potency [1] | Potency [2] | activity change, negative = inhibition [2] | Potency [3]
CCC[C@H](N[C@@H](C)C(=O)N1[C@@H]2CCCC[C@H]2C[C@H]1C(=O)O)C(=O)OCC | inactive | inactive | – | –
CCN(CC)CCCCNc1nc2cc(Cl)c(Cl)cc2nc1-c1ccc(-c2cccs2)s1 | inactive | 20.2 µM (active) | – | –
CCCCOCCOc1nc(-c2ccc(C(=O)O)c(F)c2)sc1C | inactive | inactive | – | –
CO[C@@H]1C(N(C)C(=O)c2ccccc2)C[C@H]2O[C@]1(C)n1c3ccccc3c3c4c(c5c6ccccc6n2c5c31)C(=O)NC4=O (some centres undefined) | inactive | 18 µM (active) | – | –
CC[C@H](C)C(=O)O[C@H]1C[C@H](O)C=C2C=C[C@H](C)[C@H](CC[C@@H](O)C[C@@H](O)CC(=O)O)[C@H]21 | inactive | inactive | – | –
N#Cc1c(N(CC(=O)O)CC(=O)O)sc(C(=O)O)c1CC(=O)O | inactive | – | 4.92% [at 0.409 µM] | –
CC(C)C[C@@H](N)[C@H](O)C(=O)N[C@H](C(=O)N[C@H](C(=O)N[C@@H](CC(=O)O)C(=O)O)C(C)C)C(C)C | inactive | inactive | – | –
CN1CC(=O)NC1=NC(=O)Nc1cccc(Cl)c1 | inactive | inactive | – | –
CC(C)C[C@H](NC(=O)c1cc2ccccc2s1)C(=O)N1CCN(C(=O)[C@H](CO)NS(=O)(=O)c2ccc(Cl)cc2Cl)CC1 | inactive | inactive | – | –
CCC(=O)NCC[C@@H]1CCc2ccc3c(c21)CCO3 | inactive | inactive | – | –
COc1ccc2c(c1)c(C1=C(c3c[nH]c4ccccc34)C(=O)NC1=O)cn2CCCN(C)C | inactive | inactive | – | –
c1ccc(CNc2nc(N3CCOc4ccccc43)nc3c2CCCC3)cc1 | inactive | inactive | – | inactive
CCc1cc(-c2n[nH]c(C)c2-c2ccc3c(c2)OCCO3)c(O)cc1O | inactive | inactive | – | –
CC(C)Oc1cc(Nc2nc(N[C@@H](C)c3ccc(F)cn3)ncc2Cl)[nH]n1 | inactive | inactive | – | –
CN(C)c1ccccc1CN1CCCN(Cc2ccccc2N(C)C)C1c1ccncc1 | inactive | inactive | – | –
CC(=O)NCCC(=O)N[C@@H](CCC(N)=O)C(=O)N[C@@H](CO)C(=O)N[C@@H](CCC(N)=O)C(=O)N[C@@H](CCC(N)=O)C(=O)N[C@H](C(=O)N[C@@H](Cc1ccccc1)C(=O)N[C@]1(C)CCCCCCC=CCCC[C@@](C)(C(=O)N[C@@H](CCC(N)=O)C(=O)N[C@@H](CC(N)=O)C(N)=O)NC(=O)[C@H](CC(C)C)NC(=O)[C@H](CC(C)C)NC(=O)[C@@H](CCCNC(=N)N)NC(=O)[C@H](Cc2c[nH]c3ccccc23)NC(=O)[C@H](CC(C)C)NC(=O)[C@H](CC(N)=O)NC1=O)[C@H](C)O | inactive | inactive | – | –
COc1cc(Nc2nc3ccccc3nc2NS(=O)(=O)c2ccc(NC(=O)c3ccc(C)c(OC)c3)cc2)cc(OC)c1 | inactive | inactive | – | inactive
Cc1ccc(C(=O)N(CCCN)[C@@H](c2oc3cc(Cl)ccc3c(=O)c2Cc2ccccc2)C(C)C)cc1 | inactive | inactive | – | –
N#CC(c1ccnc(NCCc2cccnc2)n1)c1nc2ccccc2s1 (centres undefined) | inactive | inactive | – | –
Cc1cccc(Nc2nc(N[C@@H]3CCCC[C@H]3N)ncc2C(N)=O)c1 | inactive | inactive | – | –
COc1nc(C)cnc1NS(=O)(=O)c1cccnc1-c1ccc(-c2nnco2)cc1 | inactive | inactive | – | inactive
CC1CNc2c(cccc2S(=O)(=O)N[C@@H](CCCN=C(N)N)C(=O)N2CC[C@@H](C)C[C@@H]2C(=O)O)C1 (some centres undefined) | inactive | inactive | – | –
CCOC(=O)N1c2ccc(C(F)(F)F)cc2[C@@H](N(Cc2cc(C(F)(F)F)cc(C(F)(F)F)c2)C(=O)OC)C[C@H]1CC | inactive | inactive | – | –

Source: PubChem BioAssay (NCATS)
